Out of some 16,000 compounds screened, about 5,800 (36%) were called active. Roughly 23% stayed inconclusive and do not appear here. The call rests on the fitted dose curve; in most records, active means well fitted curve in the direction sought with a large enough effect; inconclusive means small, poorly fitted or top-dose-only effect, or effect the other way; inactive means no such curve, though single readings can be large or run the other way. The list shows a part of the results.
Molecular target: Cytochrome P450 2C19 (Homo sapiens) (UniProt P33261)
Test: Cytochrome panel assay with activity outcomes
Details: recombinant CYP, pro-luciferin dealkylation, luminescence, p450-cyp2c19; series mostly up to 57.1 µM
On the % scale 0 is the no-effect control and ±100 the full control effect.

Chain of Cytochrome P450 2C19 (Homo sapiens) (P33261 whole entry, looked up): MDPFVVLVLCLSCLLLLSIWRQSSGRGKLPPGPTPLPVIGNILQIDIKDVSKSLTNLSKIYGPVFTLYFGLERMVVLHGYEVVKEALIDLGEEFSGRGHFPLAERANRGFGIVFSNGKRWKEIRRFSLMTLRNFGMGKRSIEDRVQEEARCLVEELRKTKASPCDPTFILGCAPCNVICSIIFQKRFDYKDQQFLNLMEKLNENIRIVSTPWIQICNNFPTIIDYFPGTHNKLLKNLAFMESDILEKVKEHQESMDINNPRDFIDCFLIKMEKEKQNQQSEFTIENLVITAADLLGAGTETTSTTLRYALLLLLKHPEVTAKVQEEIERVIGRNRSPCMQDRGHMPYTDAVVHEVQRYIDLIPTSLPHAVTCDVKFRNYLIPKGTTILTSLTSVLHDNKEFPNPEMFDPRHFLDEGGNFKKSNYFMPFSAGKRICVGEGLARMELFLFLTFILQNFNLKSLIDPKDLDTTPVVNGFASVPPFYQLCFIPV

activity, negative = inhibition, inactive:
COc1ccc(CN[C@H](C)C(=O)O)cc1 24.9% [at 11.4 µM], CC(C)=CCC/C(C)=C/CO/N=C1/C[C@@H](O)[C@@H](O)[C@@H]2[C@@H]3C(=O)N(C4CCCCC4)C(=O)[C@H]3CC[C@H]12 -23.1% [at 11.4 µM], C[N+](C)(C)CCOC(N)=O 22.8% [at 25.6 µM], COC(=O)C/C=C\[C@@H](C)[C@@H](/C=N\OC[C@@H](O)COCc1ccco1)NS(=O)(=O)c1ccc(C)cc1 -9.48% [at 11.4 µM], CC(C)N=c1cc2n(-c3ccc(Cl)cc3)c3ccccc3nc-2cc1Nc1ccc(Cl)cc1 -25.3% [at 25.6 µM], O=C1NC(=O)[C@@](Cc2ccccc2)(c2cccnc2)N1 27.6% [at 11.4 µM], C[C@@H]1NCC[C@H](CC(=O)O)[C@H]1CC(=O)O 4.52% [at 11.4 µM], CC(C)CSC[C@@H]1O[C@H](n2cnc3c(N)nccc32)[C@H](O)[C@@H]1O 39.2% [at 11.4 µM], O=C(O)c1ccc(C(=O)Nc2cccc3ccccc23)c(C(=O)O)c1 12.6% [at 11.4 µM], CO[C@H]1COC(=O)C/C=C\[C@@H](C)COC(=O)[C@@H](C)NC(=O)C/C=C\[C@@H]1C 16.7% [at 11.4 µM], CCCNC(=O)OC[C@@H]1O[C@H](CCO/N=C(\C)CCN2CCCCc3nc(C)c(C)cc32)C=C[C@@H]1Oc1ccc(OC)cc1 -12.9% [at 11.4 µM], CC(=NC1CCCCC1)c1ccccc1O 3.59% [at 11.4 µM], Nc1nc(SCc2ccccc2Cl)cc(C(=O)O)n1 35% [at 11.4 µM], Cc1cccc(C)c1NC(=O)CN1CCN(CCCC(c2ccc(F)cc2)c2ccc(F)cc2)CC1 -29.9% [at 25.6 µM], Cc1cc2nc3[nH]c4c(Cl)cc(Cl)cc4c3nc2cc1C 32.6% [at 11.4 µM], C[C@H]1CC(C)(C)C[C@@](OCCN2CCCCC2)(c2ccccc2)C1 -2.08% [at 11.4 µM]

AC50, active:
COc1ccccc1-c1cc(NCc2cnc(C)cn2)ncn1 15.8 µM, CSc1nc(NC2CCCC2)c([N+](=O)[O-])c(NC2CCCC2)n1 5.01 µM, O=S(=O)(c1ccc(Cl)cc1)c1cnc(-c2cccnc2)nc1-c1ccccc1 2.82 µM, CC1(C)CC(=O)C(C=NCCN2CCN(C(=S)Nc3ccc(F)cc3)CC2)=C(O)C1 10 µM, COc1ccc2[nH]cc(CCNc3ccnc(-c4ccc(N(C)C)cc4)n3)c2c1 6.31 µM, Cc1noc(C)c1-c1ccc2ncnc(NCc3cccs3)c2c1 1.26 µM, O=C1C2CCC(C(O)C2)N1Cc1ccccc1 (stereo not drawn) 15.8 µM, Cc1cc(C)n(-c2nc3ccccc3c(=O)n2OCc2ccc(Cl)cc2)n1 0.398 µM, COc1cccc(/C=N/NC(=O)c2cc(-c3cccn3C)n[nH]2)c1 15.8 µM, CCn1ccnc1C[C@@H]1COc2ccccc2O1 10 µM, COc1ccc2[nH]cc(CCNc3ncnc4ccc(-c5c(C)noc5C)cc34)c2c1 3.98 µM, CN(C)S(=O)(=O)Oc1ccsc1C(=O)Nc1ccc(Cl)cc1 0.891 µM, CN1CCN2c3ncccc3Cc3ccccc3C2C1 (stereo not drawn) 0.0501 µM, Cc1ccccc1-c1ccc2ncnc(-n3ccnc3)c2c1 2 µM, CC(Sc1ccc2c(c1)OCCO2)C(=O)Nc1ncc(Cl)cc1Cl (stereo not drawn) 2.82 µM, CC(C)C(=O)N1CCN(c2ccccc2NC(=O)c2cccc(Cl)c2)CC1 14.1 µM, O=C(c1cccc(F)c1)N1CCC2(CCCN(c3cccc(-c4ccccc4)c3)C2)CC1 7.94 µM, O=C1C2CCCN2C(c2ccccc2F)N1c1ccc(Cl)cc1 (stereo not drawn) 25.1 µM, CCOC(=O)C(=Cc1ccc(-c2ccsc2C(=O)OC)o1)C(=O)OCC 2.82 µM, COc1ccc(C2=NOC(C(=O)N3CCCc4ccccc43)C2)cc1 (stereo not drawn) 15.8 µM, COc1ccc(CNc2nc(-c3ccc4c(c3)OCO4)nc3ccccc23)c(OC)c1 7.94 µM, CCOc1cc(/C=N/NC(=O)COc2cccc(C)c2)ccc1OC(=O)c1cccs1 8.91 µM, Cc1cc(NC(=O)Nc2ccc3c(ccn3C)c2)sn1 3.16 µM, COc1cc(OC)c(C#N)c(S(=O)(=O)Cc2ccccc2)c1 1.26 µM, CSc1ccc(CNc2ccc(Cl)cc2)cc1 0.02 µM, COc1ccc(/C=N/NC(=O)c2ccn[nH]2)cc1COc1ccc(F)cc1 3.55 µM, O=C1CCN(S(=O)(=O)c2ccccc2)N1 17.8 µM, C=Cc1c(C)c2cc3nc(cc4[nH]c(cc5nc(cc1[nH]2)C(C)=C5CCC(=O)O)c(CCC(=O)OC)c4C)[C@@]1(C)C3=CC=C(C(=O)OC)[C@H]1C(=O)OC (tested in a mixture with another compound) 1.26 µM, CC(=O)c1ccc(OC(=O)C2c3ccccc3Oc3ccccc32)cc1 25.1 µM, Cc1ccc(NC(=O)C2(NC(=O)c3cccc(N4C(=O)CSC4c4ccccc4)c3)CCCCC2)cc1 (stereo not drawn) 28.2 µM, CC(=O)SC[C@@H](Cc1ccccc1)C(=O)NCC(=O)OCc1ccccc1 0.126 µM, CCC/C=C(\CCC)C(NC(=O)c1cccs1)c1ccc(C(=O)OC)cc1 (stereo not drawn) 0.794 µM, COc1ccc(S(=O)(=O)N2CCN(CC(=O)Nc3cccc(F)c3)CC2)cc1 4.47 µM, O=C(COC(=O)c1ccccc1Nc1cccc(C(F)(F)F)c1)NCc1ccco1 2 µM, CCc1cc(C(c2ccccc2OC)N2CCOCC2)c(NC(=O)c2ccccc2)s1 (stereo not drawn) 11.2 µM, Cn1cccc1C(=O)N1CCC2(CCCN(c3ccccc3)C2)CC1 7.94 µM, COC(=O)[C@@H]1C[C@H]1[C@@H](NC(=O)c1cc(C)on1)c1ccccc1 15.8 µM, CCOC(=O)c1cc(C#N)c(Oc2ccccc2OC)nc1-c1ccccc1 6.31 µM, CCCCOc1ccc(C(=O)N/C(=C\c2ccc(OC)cc2)C(=O)OCc2ccco2)cc1 3.98 µM, CC(=O)N[C@H](c1ccccc1)[C@@]1(C)C[C@@H]1[C@@H](C)C(=O)Nc1ccc2ccccc2c1 5.01 µM, C/C(=N\N1CCN(C2c3ccccc3-c3ccccc32)CC1)c1cccnc1 4.47 µM, CC(Oc1ccc(-c2ccccc2)c(F)c1)c1ccn(S(=O)(=O)c2ccc(Cl)cc2)n1 (stereo not drawn) 3.55 µM, Cc1cc(-c2cc(C)c(O)c(C(C)(C)C)c2)cc(C(C)(C)C)c1O 1 µM, COc1cc2c(cc1NC(=O)c1cc(-c3cccnc3)nc3ccc(C)cc13)oc1ccccc12 3.55 µM, COc1ccc2[nH]cc(CCNc3ncnc4ccc(-c5ccc(C(=O)N(C)C)cc5)cc34)c2c1 7.94 µM, CC(C)[C@H](N)c1nnc(SCc2ccc(Cl)cc2)o1 0.178 µM, COc1cccc(-c2ccc3ncnc(N(C)Cc4ccco4)c3c2)c1 2 µM

AC50, inactive:
COc1ccc2c(c1)N(C[C@@H](C)CN(C)C)c1ccccc1S2, CN1CCN(c2ncc3nc(-c4ccc(Cl)cc4)c(=O)n(Cc4ccc(F)cc4)c3n2)CC1, Cc1nc2cnc(N3CCN(C)CC3)nc2n(Cc2cccs2)c1=O, C#CCn1c(=O)c2c(ncn2C)n(C)c1=O, CN(C)Cc1ccccc1-c1cc(NC2CC2)ncn1, C=CCOc1ccc(CNC(C)(C)CO)cc1OC, Cc1ccnc(N)c1, CNc1oc(-c2cccs2)nc1C#N, CSc1nc2n(n1)C(c1cccc(F)c1)C(C(=O)Nc1ccc(C)cc1C)=C(C)N2 (stereo not drawn), CC[C@@H]1OC(=O)[C@H](C)[C@H](O[C@@H]2C[C@](C)(OC)[C@H](O)[C@H](C)O2)[C@H](C)[C@H](O[C@@H]2O[C@@H](C)C[C@@H](N(C)C)[C@@H]2O)[C@](C)(O)C[C@H](C)C(=NOCOCCOC)[C@H](C)[C@H](O)[C@]1(C)O, Cc1ccc(OC[C@H](O)[C@H](C)NC(C)C)c2c1CCC2, COc1ccc(C(=O)N2CCC3(CCN(Cc4ccc(C#N)cc4)CC3)CC2)cc1, O=C(c1ccncc1)N1CCC2(CCN(Cc3nccs3)CC2)CC1, O=C(O)/C=C\c1ccc(O)c(O)c1, CCN(CC)CCNC(=O)c1ccc(Cl)c(S(=O)(=O)Nc2ccccc2OC)c1, CCCc1ncc(C[n+]2ccccc2C)c(N)n1, COc1ccc(-c2cc(CNC(C)=O)on2)cc1, Cc1cc(C)cc(NC(=O)C/C(N)=N/O)c1, Cc1ccc(NC(=O)Cn2cnc3c(cnn3C(C)(C)C)c2=O)cc1, CC(C)CC(=O)N[C@H](C(=O)N[C@H](C(=O)N[C@@H](CC(C)C)[C@H](O)CC(=O)N[C@@H](C)C(=O)N[C@@H](CC(C)C)[C@H](O)CC(=O)O)C(C)C)C(C)C, CN1CCN(c2ncc3nc(-c4cc(F)cc(F)c4)c(=O)n(C4CC4)c3n2)CC1, CCN(CC)C(=O)CSc1nnc(-c2ccco2)n1N, Cc1ccccc1OCC(=O)NC(=S)Nc1ccc(Br)c(C)n1, COc1ccccc1N1CCN(CCN2C(=O)CC3(CCCC3)CC2=O)CC1, CN(C)CCO[C@](C)(c1ccccc1)c1ccccn1, Cc1cccc(N2CCN(CC(=O)Nc3ccc(-n4cnnn4)cc3)CC2)c1C, CCN(CC)CCCNC(=O)CC1Sc2ccccc2NC1=O (stereo not drawn), Cc1nc2sccn2c(=O)c1Cl, CC(=O)NCCNc1ncncc1-c1ccccc1C(F)(F)F, O=[N+]([O-])c1cccnc1N1CCOCC1

Reference: PubChem BioAssay AID1851 (National Center for Advancing Translational Sciences (NCATS), 2009)
